# PubChem BioAssay (Tox21)
# Inconclusive results are not listed. Where a call stands in place of a potency, no number is given. Activity calls are given as the source filed them. Unless noted, calls come from the whole dose curve; as a rule, active = well fitted cell-killing curve with a large enough effect in the repeat runs; inconclusive = weak or mixed curves; inactive = flat fitted curve, though single readings scatter.
# Tested on: not listed separately
# Experiment: qHTS assay to identify small molecule antagonists of the estrogen receptor beta (ER-beta) signaling pathway - cell viability counter screen (AID 1259382);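 note: HEK293T cells carrying ER-beta-UAS-bla reporter stimulated with estradiol; nearly all actives have a fitted effect of over 55% in size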
# Details: ER-beta-UAS-bla HEK293T viability, CellTiter-Glo luminescence, 16 h; series mostly up to 92.4 µM
# Procedure, shortened: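 Cells: ER-beta-UAS-bla HEK293T, 2,000/well, 2% CS-FBS, 6 hr settle. Cpd + E2 (1nM final), 16 hr, 37C/5% CO2. Bla FRET substrate 2 hr RT, then CellTiter-Glo 30 min RT, luminescence.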
row,SMILES,Potency
1,CN1CCC(O)(c2ccc(F)cc2)C(C(=O)c2ccc(F)cc2)C1 (stereo unspecified),inactive
2,CC(=O)[C@H]1CC[C@H]2[C@@H]3CC[C@H]4C[C@H](O)CC[C@]4(C)[C@H]3C(=O)C[C@]12C,inactive
3,O=C(O)c1cccc(Cl)c1,inactive
4,O=NN1CCN(N=O)CC1,inactive
5,Nc1ccccc1Cl,inactive
6,CC(C)NCC(O)c1ccc(N)c(C#N)c1 (stereo unspecified),inactive
7,CCOP(=O)(OCC)OP(=O)(OCC)OCC,inactive
8,C[N+](C)=CCl,inactive
9,CC(=O)Nc1cc([As](=O)(O)O)ccc1O,inactive
10,CCOP(=S)(OCC)SCSP(=S)(OCC)OCC,inactive
11,C[C@]12CC[C@H]3[C@@H](CCC4=CC(=O)CC[C@@]43C)[C@@H]1CC[C@@H]2C(=O)O,inactive
12,CCC(=O)c1ccccc1,inactive
13,C[C@@H]1CN(C2CCC(C#N)(c3ccc(F)cc3)CC2)CC[C@]1(C(=O)O)c1ccccc1 (stereo partly specified),inactive
14,N#CCCC#N,inactive
15,CSc1ccc(C(=O)C(C)(C)N2CCOCC2)cc1,inactive
16,c1ccc(N2CCNCC2)cc1,inactive

row,SMILES,Potency
1,CC(C)(C)OC(=O)c1ncn2c1[C@@H]1CCCN1C(=O)c1c(Br)cccc1-2,inactive
2,CC(N)=S,inactive
3,Clc1cccc(N2CCNCC2)c1,inactive
4,CCCCOC(=O)c1ccccc1N,inactive
5,CNC(=O)Oc1ccccc1C1OCCO1,inactive
6,CCOC(=O)NC(=S)Nc1ccccc1NC(=S)NC(=O)OCC,inactive
7,ClCC(Cl)(Cl)Cl,inactive
8,O=C(Cc1ccccc1)OCc1ccccc1,inactive
9,CCCSC(=O)Cl,inactive
10,Cc1cc(C)c(C(=O)P(=O)(C(=O)c2c(C)cc(C)cc2C)c2ccccc2)c(C)c1,inactive
11,CCCCC(=O)Cl,inactive
12,O=c1oc2ccccc2c(O)c1C1CCCc2ccccc21 (stereo unspecified),inactive
13,CCCCc1c(C)nc(NCC)[nH]c1=O,inactive
14,OC(Cn1cncn1)(c1ccc(F)cc1)c1ccccc1F (stereo unspecified),inactive
15,CNCC(=O)c1ccc(O)c(O)c1,inactive

# Target: Estrogen receptor (Homo sapiens) (UniProt P03372)
# Experiment: qHTS assay to identify small molecule agonists of the estrogen receptor alpha (ER-alpha) signaling pathway in the presence of an antagonist (AID 1259383; calls by dose curve; note: nearly all actives have a fitted effect of over 15% in size; note: potency is the fitted concentration of half-maximal effect)
# Details: VM7Luc4E2 cells, ERE-luciferase, +ICI-182,780, 22 h; series mostly up to 92.4 µM
# Procedure, shortened: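 VM7Luc4E2, endog. ER-alpha + 4×ERE-luc; charcoal-stripped FBS, phenol red-free, 5 d; 24hr plating; +10.0nM ICI-182,780 (final); cpds 15 conc, 22hr, 37C/5% CO2; ONE-Glo luminescence.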
# Sequence of Estrogen receptor (Homo sapiens) (P03372 whole entry, looked up): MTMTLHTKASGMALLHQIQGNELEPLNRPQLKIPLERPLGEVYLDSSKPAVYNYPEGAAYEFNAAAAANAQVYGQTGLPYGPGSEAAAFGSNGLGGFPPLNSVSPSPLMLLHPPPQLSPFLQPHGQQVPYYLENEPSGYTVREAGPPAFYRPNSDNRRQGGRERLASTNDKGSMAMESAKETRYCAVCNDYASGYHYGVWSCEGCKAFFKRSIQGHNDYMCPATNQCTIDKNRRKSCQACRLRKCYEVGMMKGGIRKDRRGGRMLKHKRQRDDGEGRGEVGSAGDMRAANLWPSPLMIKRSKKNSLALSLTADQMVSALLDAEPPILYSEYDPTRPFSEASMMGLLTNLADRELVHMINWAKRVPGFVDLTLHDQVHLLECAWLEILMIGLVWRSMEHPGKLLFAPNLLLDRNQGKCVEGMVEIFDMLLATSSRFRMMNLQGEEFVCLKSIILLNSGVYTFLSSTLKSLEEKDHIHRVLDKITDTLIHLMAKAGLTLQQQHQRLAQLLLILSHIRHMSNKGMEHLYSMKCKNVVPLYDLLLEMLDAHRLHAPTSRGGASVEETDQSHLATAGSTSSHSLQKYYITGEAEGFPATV
row,SMILES,Potency
1,CCC(C)n1c(=O)[nH]c(C)c(Br)c1=O (stereo unspecified),inactive
2,CC(=O)[C@H]1CC[C@H]2[C@@H]3CC[C@H]4C[C@H](O)CC[C@]4(C)[C@H]3C(=O)C[C@]12C,inactive
3,O=C(O)c1cccc(Cl)c1,inactive
4,O=NN1CCN(N=O)CC1,inactive
5,Nc1ccccc1Cl,inactive
6,CC1CCCCC1NC(=O)Nc1ccccc1 (stereo unspecified),inactive
7,CC(C)NCC(O)c1ccc(N)c(C#N)c1 (stereo unspecified),inactive
8,COC(=O)c1c(C(F)F)nc(C(F)(F)F)c(C2=NCCS2)c1CC(C)C,inactive
9,C[N+](C)=CCl,inactive
10,CC(=O)Nc1cc([As](=O)(O)O)ccc1O,inactive
11,CCOP(=S)(OCC)SCSP(=S)(OCC)OCC,inactive
12,C[C@]12CC[C@H]3[C@@H](CCC4=CC(=O)CC[C@@]43C)[C@@H]1CC[C@@H]2C(=O)O,inactive
13,CCC(=O)c1ccccc1,inactive
14,C[C@@H]1CN(C2CCC(C#N)(c3ccc(F)cc3)CC2)CC[C@]1(C(=O)O)c1ccccc1 (stereo partly specified),inactive
15,N#CCCC#N,inactive
16,CSc1ccc(C(=O)C(C)(C)N2CCOCC2)cc1,inactive
17,Clc1cccc(N2CCNCC2)c1,inactive
18,COc1cc(C[C@@H](C)N)c(OC)cc1C,inactive
19,CNC(=O)Oc1ccccc1C1OCCO1,inactive
20,ClCC(Cl)(Cl)Cl,inactive
21,O=C(Cc1ccccc1)OCc1ccccc1,inactive
22,CCCSC(=O)Cl,inactive
23,Cc1cc(C)c(C(=O)P(=O)(C(=O)c2c(C)cc(C)cc2C)c2ccccc2)c(C)c1,inactive
24,C#C[C@]1(O)C=C[C@H]2[C@@H]3CCC4=CC(=O)CC[C@@H]4[C@H]3CC[C@@]21CC,3.35 µM (active)
25,O=c1oc2ccccc2c(O)c1C1CCCc2ccccc21 (stereo unspecified),inactive
26,CCCCc1c(C)nc(NCC)[nH]c1=O,inactive
27,OC(Cn1cncn1)(c1ccc(F)cc1)c1ccccc1F (stereo unspecified),inactive
28,CC(CC(C#N)(c1ccccc1)c1ccccc1)N(C)C (stereo unspecified),inactive
29,CNCC(=O)c1ccc(O)c(O)c1,inactive
30,CCN(Cc1ccc(Cl)nc1)/C(=C/[N+](=O)[O-])NC,inactive
